Only a sample is shown.
aSyn UTR act: Activators via SNCA 5'UTR binding, MLPCN; actives 7.1% (n = 300,000); alpha-synuclein 5'UTR reporter, activators screen; activity score, % (tested at 7.5 µM), hits read low; in the data active = activity score below about -60%
Starred values were filed as active, the others as inactive.

SMILES | aSyn UTR act
CCSc1nnc2nc3[nH]c4c(C)cccc4c3nn12 | -146.8*
O=C(Nc1nc2c(Cl)cccc2s1)c1ccc([N+](=O)[O-])o1 | -80.3*
CNS(=O)(=O)c1cccc(C(=O)Nc2cccc(Cl)c2)c1 | -111.2*
CCOC(=O)c1cc(C)n(CCc2ccccc2)c1C | -68.8*
C=C(C)CSc1nc2nc(C)c(Br)cc2[nH]1 | -73.4*
CC(=O)Nc1nc2ccc(NC(=O)c3ccco3)cc2s1 | -77.1*
c1ccc(-c2cnnc(N3CCCCC3)n2)cc1 | -139.6*
Cc1cccc(/C(N)=N/OC(=O)C23CC4CC(CC(C4)C2)C3)c1 | -114.2*
Cc1ccc(C(=O)Nc2ccc(N3CCN(C)CC3)nc2)cc1 | -63.4*
O=C(c1ccc(F)cc1)c1ccc(-c2ccc(F)cc2)nc1 | -140.5*
COc1cccc(CNc2ccc3c(c2)CCC3)c1 | -166.8*
Cc1noc(/C=C/c2ccc(-c3ccccc3Cl)o2)c1[N+](=O)[O-] | -62.6*
Cc1cc(C(=O)Nc2ccccc2)oc1C | -112.4*
COc1ccccc1-n1cnc2cc(NCc3ccco3)ccc21 | 53.2
COc1cccc2cc(C(=O)Nc3ccccc3C)/c(=N/O)oc12 | -114.5*
COc1cc(/C=C2\C=CC(=O)O2)cc(OC)c1 | -65.1*
CN(Cc1ccccc1)S(=O)(=O)c1ccc(C(=O)Nc2nnc(C3CC3)o2)cc1 | 60.1
CCOc1ccc(N/C=C\C(=O)c2ccc3c(c2)OCO3)cc1 | -89.3*
N#C/C(=C1/CCCCCN1)c1nc2ccccc2s1 | -72.8*
COc1cccc(/C=N/NC(=O)c2ccoc2C)c1 | -125.2*
CCOC(=O)c1cc2c(nc1N)CC(C)(CC)OC2 (configuration not stated) | -100.7*
COc1ccc2nc(N3CCN(C(=O)C4COc5ccccc5O4)CC3)sc2c1 (configuration not stated) | -125.3*
COc1ccc(C(=O)Nc2cc(C)on2)c(OC)c1 | -141.2*
CC(C)CCNC(=O)c1ccc(-c2ccccc2)cc1 | -106.8*
CSc1ccc(-c2sc(Nc3cccc4ccccc34)n[n+]2-c2ccccc2)cc1 | -143.4*
SMILES | aSyn UTR act
O=C(Nc1nc(=O)c2ccccc2s1)c1ccccc1 | -156.6*
CC(=O)NC(=C(Cl)Cl)S(=O)(=O)c1ccccc1 | -136.6*
CCCn1c(=N)c(C(=O)NC2CCCC2)cc2c(=O)n3cccc(C)c3nc21 | -67.0*
COc1ccc(-c2nc(-c3ccc(Br)o3)no2)cc1OC | -210.5*
CC(=O)Nc1ccc(-c2nc3ccc(NC(C)=O)cc3o2)cc1 | -103.9*
COCCN=C1NN=C(c2ccc(C)c([N+](=O)[O-])c2)CS1 | -108.3*
CCOc1ccc2[nH]c3c(NCC(C)C)ncnc3c2c1 | -99.0*
COc1cc(C(=O)Nc2cccc(-c3nc4cc(C)ccc4o3)c2)cc(OC)c1OC | -162.1*
COc1ccc(NC(=O)c2ccccc2O)c(OC)c1 | -204.8*
Oc1ccc2ccccc2c1CNc1cnc2ccccc2c1 | -97.2*
O=C(COc1ccccc1)Nc1cccc(-c2nc3cc4ccccc4cc3[nH]2)c1 | -140.2*
O=C(Nc1ccc2[nH]ccc2c1)c1cccs1 | -105.2*
CC1(C)CCc2cc(-c3ccn(S(=O)(=O)c4ccccc4Cl)n3)ccc2O1 | -84.0*
Nc1c(C(=O)Nc2cccc(F)c2)nnn1-c1ccc2c(c1)OCCO2 | -101.0*
O=C(NCc1cccnc1)c1ccc(-c2cc3ccccc3oc2=O)cc1 | -138.7*
Cc1[nH]n(-c2ccccc2)c(=O)c1N=Nc1c(O)cc(S(=O)(=O)N(C)C)c2ccccc12 | 70.7
COc1ccc(/C=C/C(=O)C2C(=O)C=C(C)OC2=O)cc1O (configuration not stated) | -242.7*
O=C(Nc1ncc([N+](=O)[O-])s1)c1ccccc1Br | -126.3*
CC(=O)Nc1ccc(Nc2nc(C)c([N+](=O)[O-])c(N(C)c3ccccc3)n2)cc1 | 85.6
C=CCNc1nc(N)c(C(=O)Nc2cc(C)on2)s1 | -111.1*
CN(C)C=Nc1ccc2nn(-c3ccccc3)nc2c1 | -211.4*
COc1ccc(NC(=O)c2c(NC(=O)CCC(=O)O)sc(-c3ccccc3)c2C)cc1 | -76.3*
CCCn1c(C)cc(C(=O)CSc2nc3ccccc3c(=O)n2Cc2ccco2)c1C | -218.9*
CCOc1ccc(/C=N/Nc2cc(C)nc(N3CCOCC3)n2)cc1 | -104.8*
Brc1ccccc1-n1nnc(-c2nccs2)n1 | -96.7*
SMILES | aSyn UTR act
Cc1cc(C2=NNC(=Nc3ccccc3)SC2)c(C)n1C | -79.6*
Cc1cccc(-n2c(C)cc(C=C3C(=O)c4ccccc4C3=O)c2C)c1 | -90.6*
O=C(c1ccccc1)N1CCSc2sccc2C1=O | 96.8
CC(C)c1ccc(/C=C2\SC(=O)N(CC(=O)NC3C=CS(=O)(=O)C3)C2=O)cc1 (configuration not stated) | -69.0*
COc1cc2c(cc1OC)C(c1ccccc1)N(C(=O)CCl)CC2 (configuration not stated) | -85.6*
O=C(Nc1nccs1)c1ccc(NC(=O)c2ccco2)cc1 | -141.5*
c1ccc(-c2csc(NC3=NCCCCC3)n2)cc1 | -98.6*
Cn1cnc2cc(NC(=O)c3ccc(Cl)cc3)ccc21 | -138.6*
Cc1ccc(Nc2nc(CSc3nnc(-c4ccccc4C)n3C)cs2)cc1 | -93.3*
CCOC(=O)C1CCN(c2ccc(-c3cccs3)nn2)CC1 | -212.5*
COc1ccc(-c2cc3ccccc3oc2=O)cc1 | -71.1*
CCc1nnc(NC(=O)c2ccc(S(=O)(=O)N(C)c3ccccc3)cc2)o1 | 55.9
CC(C)c1ccc(CNc2ncccn2)cc1 | -127.7*
CCCC(=O)c1ccc(N2CCC(C)CC2)c(F)c1 | -82.9*
N/C(=N\OC(=O)Cc1ccc(Cl)cc1)c1ccccn1 | -153.7*
CN(c1ccccc1)S(=O)(=O)c1cc(C(=O)OCC(N)=O)ccc1Cl | -85.1*

Assay outcomes as filed in PubChem.
